The panel holds about 79,000 compounds, 15% with a hit somewhere; the sample as a whole holds those more often. Calls of active or inactive are those of the source. No stated cut-off is given here; in the data, active means growth inhibition above about 70%; inactive means the rest.
Experiments:
[1] = NCI Yeast Anticancer Drug Screen. Data for the rad52 strain (AID 147);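 further: 0% = growth of vehicle-treated control cultures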; conditions: S. cerevisiae rad52 mutant growth inhibition, hits give high values
How it was run: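 The repair-mutant yeast strain was incubated with compounds, then growth was read and inhibition derived relative to vehicle.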

[2] = NCI Yeast Anticancer Drug Screen. Data for the wt1 strain (AID 149);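 further: 0% = growth of vehicle-treated wt1 cultures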; conditions: S. cerevisiae wt1 strain (SPY 50644) growth inhibition, hits give high values
How it was run: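 The wt1 strain was treated with compounds, and growth was compared with vehicle-treated cultures to give inhibition.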

[3] = NCI Yeast Anticancer Drug Screen. Data for the rad50EPP+ strain (AID 151);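 further: 0% = growth of vehicle-treated control cultures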; conditions: S. cerevisiae rad50 mutant strain, hits give high values
How it was run: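 Vehicle-normalised growth inhibition; rad50EPP+ yeast strain, altered in DNA damage repair, compound-treated.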

[4] = NCI Yeast Anticancer Drug Screen. Data for the mgt1 strain (AID 153); conditions: S. cerevisiae mgt1 mutant growth inhibition, hits give high values
How it was run: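 Vehicle-normalized growth inhibition is determined in mgt1 yeast, a strain selected for a defined alteration in DNA repair or cell cycle control.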

[5] = NCI Yeast Anticancer Drug Screen. Data for the rad50 strain (AID 155);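 further: 0% = growth of vehicle-only cultures of the same strain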; conditions: S. cerevisiae rad50 strain growth inhibition, hits give high values
How it was run: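 Cells are treated with compound, grown, and their growth is then scored against vehicle-only cultures of the same repair-deficient yeast strain.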

[6] = NCI Yeast Anticancer Drug Screen. Data for the mec2-1 strain (AID 157); conditions: S. cerevisiae mec2-1 strain, hits give high values
How it was run: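 Mutant yeast (mec2-1) grown with compound; growth inhibition relative to vehicle control reported.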

[7] = NCI Yeast Anticancer Drug Screen. Data for the rad14 strain (AID 159);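 further: 0% = growth of vehicle-treated control cultures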; conditions: S. cerevisiae rad14 strain growth inhibition, hits give high values
How it was run: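 Readout: yeast growth inhibition, referenced to vehicle-only cultures. Strain bears a defined alteration in DNA damage repair.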

[8] = NCI Yeast Anticancer Drug Screen. Data for the sgs1 mgt1 strain (AID 161);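 further: 0% = growth of cultures given vehicle only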; conditions: S. cerevisiae sgs1 mgt1 strain, hits give high values
How it was run: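 Compounds are added to genetically altered yeast, and growth is compared with cultures given vehicle alone to give percent inhibition.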

[9] = NCI Yeast Anticancer Drug Screen. Data for the CLN2oe strain (AID 163);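 further: 0% = growth of vehicle-only control cultures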; conditions: S. cerevisiae CLN2oe strain, hits give high values
How it was run: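 Compounds are applied to yeast harbouring a defined cell-cycle control change; reduced growth compared with vehicle-treated controls gives the value.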

[10] = NCI Yeast Anticancer Drug Screen. Data for the cln2 rad14 strain (AID 165);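 further: 0% = growth equal to vehicle treated cultures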; conditions: S. cerevisiae cln2 rad14 strain, hits give high values
How it was run: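 Readout is yeast growth inhibition versus vehicle-treated controls, using a strain with cln2 and rad14 alterations exposed to compound.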

[11] = NCI Yeast Anticancer Drug Screen. Data for the bub3 strain (AID 167); conditions: S. cerevisiae bub3 mutant strain, hits give high values
How it was run: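 Part of a panel of yeast mutants defective in DNA damage repair or cell cycle regulation. Each strain is grown with compound, and inhibition is calculated relative to solvent-treated cultures.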

[12] = NCI Yeast Anticancer Drug Screen. Data for the wt2 strain (AID 169);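 further: 0% = growth of vehicle-treated yeast cultures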; conditions: S. cerevisiae wt2 strain growth inhibition, hits give high values
How it was run: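 Against vehicle-treated controls, the growth of yeast exposed to each compound was compared, and the inhibition was recorded.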

[13] = NCI Yeast Anticancer Drug Screen. Data for the sgs1 strain (AID 173);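 further: 0% = growth of vehicle-only control cultures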; conditions: S. cerevisiae sgs1 mutant, hits give high values
How it was run: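 Each compound was added to cultures of the altered yeast strain. Growth was recorded, and inhibition was derived by comparison with vehicle controls.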

[14] = NCI Yeast Anticancer Drug Screen. Data for the mlh1 rad18 strain (AID 175); conditions: S. cerevisiae mlh1 rad18 strain growth inhibition, hits give high values
How it was run: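 Genetically defined yeast (DNA repair-deficient) exposed to compounds; growth inhibition determined relative to vehicle.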

[15] = NCI Yeast Anticancer Drug Screen. Data for the rad18 strain (AID 177); conditions: S. cerevisiae rad18 mutant growth inhibition, hits give high values
How it was run: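 Vehicle-treated cultures served as the baseline for scoring compound-induced growth inhibition in DNA-repair-mutant yeast.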

[16] = at 5.0 µM (retest, dose inferred, filed as 0.5)
[17] = at 50.0 µM (retest, dose inferred, filed as 5.0)

Measured: growth inhibition

ClCCn1c(CCl)nc2ccc(Cl)cc21
active: [1]; at 100.0 µM 98% | [2]; at 100.0 µM 97% | [3]; at 100.0 µM 91% | [4]; at 33.0 µM 71% | [4]; at 100.0 µM 98% | [5]; at 50.0 µM 72.7% | [5]; at 100.0 µM 97% | [6]; at 33.0 µM 76% | [6]; [17] 75% | [6]; at 50.0 µM 84% | [6]; at 100.0 µM 95% | [7]; at 33.0 µM 70% | [7]; at 100.0 µM 99% | [8]; [17] 73% | [8]; at 50.0 µM 83.6% | [9]; at 100.0 µM 97% | [11]; at 50.0 µM 81.5% | [11]; at 100.0 µM 96% | [12]; at 33.0 µM 77% | [12]; at 100.0 µM 98% | [13]; at 100.0 µM 98% | [14]; [17] 75% | [14]; at 50.0 µM 79% | [15]; at 33.0 µM 78% | [15]; at 100.0 µM 98%
inactive: [1]; at 1.2 µM -34% | [1]; at 3.7 µM -41% | [1]; at 11.0 µM -8% | [1]; at 33.0 µM 69% | [2]; at 1.2 µM -52% | [2]; at 3.7 µM -61% | [2]; at 11.0 µM -53% | [2]; at 33.0 µM 52% | [3]; at 1.2 µM -12% | [3]; at 3.7 µM 6% | [3]; at 11.0 µM 9% | [3]; at 33.0 µM 48% | [4]; at 1.2 µM -29% | [4]; at 3.7 µM -32% | [4]; at 11.0 µM -16% | [5]; at 1.2 µM -20% | [5]; at 3.7 µM -11% | [5]; [16] 19% | [5]; at 11.0 µM -3% | [5]; at 33.0 µM 63% | [5]; [17] 54% | [6]; at 1.2 µM -27% | [6]; at 3.7 µM -49% | [6]; [16] 18% | [6]; at 11.0 µM -10% | [7]; at 1.2 µM -8% | [7]; at 3.7 µM 0% | [7]; at 11.0 µM 10% | [8]; [16] 18% | [9]; at 1.2 µM 4% | [9]; at 3.7 µM 8% | [9]; at 11.0 µM 34% | [9]; at 33.0 µM 58% | [10]; [16] 7% | [10]; [17] 7% | [10]; at 50.0 µM 41.2% | [11]; at 1.2 µM -20% | [11]; at 3.7 µM -25% | [11]; [16] 13% | [11]; at 11.0 µM -15% | [11]; at 33.0 µM 60% | [11]; [17] 46% | [12]; at 1.2 µM -10% | [12]; at 3.7 µM -13% | [12]; at 11.0 µM 8% | [13]; at 1.2 µM -19% | [13]; at 3.7 µM -31% | [13]; at 11.0 µM 10% | [13]; at 33.0 µM 60% | [14]; [16] 26% | [15]; at 1.2 µM -29% | [15]; at 3.7 µM -14% | [15]; at 11.0 µM 30%
